Reference: PubChem BioAssay (Tox21)
Inconclusive results are not listed. Calls of active or inactive are those of the source. Unless noted, calls follow the shape of the dose curve; as a rule, active = well fitted curve in the direction sought with a large enough effect in the repeat runs; inconclusive = weak or mixed curves; inactive = no such curve, though single readings can be large; an effect the other way counts as inactive or inconclusive.

Tests used:
[1] = qHTS assay for small molecule agonists of the p53 signaling pathway (AID 651631; calls by dose curve; also: nearly all actives have a fitted effect of over 15% in size; also: potency is read from the fitted curve at half-maximal effect)
Procedure, shortened: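 Quantitative high-throughput format: 4,000 p53RE-bla HCT-116 cells/well, 5 h pre-incubation, 16 h compound exposure at 37 °C, 2 h room-temperature substrate step, fluorescence intensity measured.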

[2] = qHTS assay for small molecules that induce genotoxicity in human embryonic kidney cells expressing luciferase-tagged ATAD5 (AID 651632); also: nearly all actives have a fitted effect of over 15% in size; also: potency is read from the fitted curve at half-maximal effect
Procedure, shortened: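 Concentration-response screen for ATAD5 upregulation in HEK293T luciferase reporter cells; 16 hr treatment at 37C, then luminescence after 30 min with Amplite at room temperature.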

[3] = qHTS assay for small molecule agonists of the p53 signaling pathway - cell viability (AID 651633; calls by dose curve;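 also: p53RE-bla HCT reporter cells with a stable beta-lactamase p53 reporter; series mostly up to about 83 µM; nearly all actives have a fitted effect of over 30% in size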)
Procedure, shortened: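 Viability counter-read: CellTiter-Glo luminescence (30 min, room temperature) in the same p53RE-bla plates. These plates had been exposed to compounds for 16 h at 37 C.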

[4] = qHTS assay for small molecules that induce genotoxicity in human embryonic kidney cells expressing luciferase-tagged ATAD5 - cell viability (AID 651634; calls by dose curve; also: nearly all actives have a fitted effect of over 25% in size; also: potency is read from the fitted curve at half-maximal effect)
Procedure, shortened: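 15.5 hr compound or vehicle exposure of HEK293T cells expressing luciferase-tagged ATAD5 at 37C; live-cell protease activity is read by fluorescence after 30 min of CellTiter-Fluor.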

[5] = qHTS assay for small molecule disruptors of the mitochondrial membrane potential - cell viability (AID 720634; calls by dose curve;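 also: human HepG2 liver cancer cells; series mostly up to about 83 µM; nearly all actives have a fitted effect of over 20% in size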)
Procedure, shortened: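 In this qHTS format, HepG2 cells plated overnight were pinned with compound, incubated 1 hr, and assayed for ATP luminescence with CellTiter-Glo after m-MPI dye addition.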

[6] = qHTS assay for small molecule disruptors of the mitochondrial membrane potential (AID 720635); also: potency is read from the fitted curve at half-maximal effect
Procedure, shortened: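 Mitochondrial membrane potential tracked with Mito-MPS dye, red aggregates (ex 540/em 590 nm) against green monomers (ex 490/em 535 nm). Compound treatment 1 hr at 37C, dye 30 min in HepG2.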

[7] = qHTS assay to test for compound auto fluorescence at 590 nm (red) in HepG2 cells (AID 720674)
Procedure, shortened: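 Red autofluorescence (Ex/Em 540/590 nm, Rose Bengal sodium equivalents) was measured in HepG2 cells, 2,000 per well in MEM plus 10% FBS, plated overnight at 37 C. Readings were taken 1 hr after adding 23 nL compound or DMSO, at 37 C and 5% CO2.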

[8] = qHTS assay to test for compound auto fluorescence at 535 nm (green) in HepG2 cells (AID 720675)
[9] = qHTS assay to test for compound auto fluorescence at 460 nm (blue) in HEK293 cells (AID 720678)
Procedure, shortened: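 HEK293, 2,000 cells/well, 10% dialyzed FBS; attach 4-5 hr 37C; pin compound or DMSO; o/n 37C/5% CO2; fluorescence 405/460 nm; triamterene-equivalent units.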

[10] = qHTS assay to test for compound auto fluorescence at 535 nm (green) in HEK293 cells (AID 720680)
[11] = qHTS assay to test for compound auto fluorescence at 460 nm (blue) in HEK293 cell free culture (AID 720681)
Procedure, shortened: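 Blue fluorescence (Ex 405/Em 460 nm, triamterene-equivalent) was read immediately after pin transfer of compound or DMSO into medium (DMEM, 10% FBS) without cells.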

[12] = qHTS assay to test for compound auto fluorescence at 535 nm (green) in HEK293 cell free culture (AID 720682)
Procedure, shortened: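 Measurement is a direct plate read of green fluorescence (485 nm in, 535 nm out) after compound addition to serum-supplemented DMEM lacking cells, with fluorescein used to express intensities.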

[13] = qHTS assay to test for compound auto fluorescence at 590 nm (red) in HEK293 cell free culture (AID 720683)
Procedure, shortened: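 Red-channel autofluorescence of compounds in culture medium (DMEM, 10% FBS), no cells, measured at 540/590 nm. Rose Bengal sodium is the reference fluorophore for equivalence.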

[14] = qHTS assay to test for compound auto fluorescence at 590 nm (red) in HepG2 cell free culture (AID 720684)
Procedure, shortened: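 Cell-free; medium MEM + 10% FBS; compound or DMSO added by pintool; read Ex 540/Em 590 nm; Rose Bengal sodium as red reference fluorophore.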

[15] = qHTS assay to test for compound auto fluorescence at 460 nm (blue) in HepG2 cell free culture (AID 720685)
Procedure, shortened: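 Cell-free plates of MEM plus 10% FBS received 23 nL compound or DMSO vehicle; blue-channel (405/460 nm) intensity scored against triamterene as reference fluorophore.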

[16] = qHTS assay to test for compound auto fluorescence at 535 nm (green) in HepG2 cell free culture (AID 720686)
[17] = qHTS assay to test for compound auto fluorescence at 460 nm (blue) in HepG2 cells (AID 720687)
Procedure, shortened: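 Blue-channel autofluorescence (Ex/Em 405/460 nm, triamterene-equivalent) was measured after 1 hr compound exposure at 37 C, 5% CO2. Cells were HepG2, plated overnight at 37 C in MEM plus 10% FBS.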

[18] = target: Glucocorticoid receptor (Homo sapiens) (UniProt P04150); test: qHTS assay to identify small molecule agonists of the glucocorticoid receptor (GR) signaling pathway (AID 720691; active = well fitted activation curve with a large enough effect in the signal ratio in the repeat runs, not every such curve was filed as active; the % refers to the signal ratio)
Procedure, shortened: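 Measures GR pathway activation through a GRE-beta-lactamase reporter stably integrated in HeLa cells, with 18 h compound treatment at 37 C and fluorescence detection using a FRET substrate.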

[19] = qHTS assay to test for compound auto fluorescence at 590 nm (red) in HEK293 cells (AID 720679)
Procedure, shortened: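 Intensity at 540nm excitation and 590nm emission is reported as Rose Bengal sodium-equivalent autofluorescence. Measurements followed overnight exposure (37C, 5% CO2) of HEK293 cells, 2,000 per well, to 23 nL compound.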

[20] = target: Glucocorticoid receptor (Homo sapiens) (UniProt P04150); test: qHTS assay to identify small molecule antagonists of the glucocorticoid receptor (GR) signaling pathway (AID 720692; active = well fitted inhibition curve with a large enough effect in the signal ratio in the repeat runs, not every such curve was filed as active; the % refers to the signal ratio)
Procedure, shortened: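 Tox21 10K library screened in concentration-response for blockade of dexamethasone (5 nM final)-induced GRE-bla reporter activity in HeLa cells; 18 h treatment, fluorescence read.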
% is scaled to controls: 0 for no effect and ±100 for the full control effect.

Glucocorticoid receptor (Homo sapiens), sequence (P04150 whole entry, looked up): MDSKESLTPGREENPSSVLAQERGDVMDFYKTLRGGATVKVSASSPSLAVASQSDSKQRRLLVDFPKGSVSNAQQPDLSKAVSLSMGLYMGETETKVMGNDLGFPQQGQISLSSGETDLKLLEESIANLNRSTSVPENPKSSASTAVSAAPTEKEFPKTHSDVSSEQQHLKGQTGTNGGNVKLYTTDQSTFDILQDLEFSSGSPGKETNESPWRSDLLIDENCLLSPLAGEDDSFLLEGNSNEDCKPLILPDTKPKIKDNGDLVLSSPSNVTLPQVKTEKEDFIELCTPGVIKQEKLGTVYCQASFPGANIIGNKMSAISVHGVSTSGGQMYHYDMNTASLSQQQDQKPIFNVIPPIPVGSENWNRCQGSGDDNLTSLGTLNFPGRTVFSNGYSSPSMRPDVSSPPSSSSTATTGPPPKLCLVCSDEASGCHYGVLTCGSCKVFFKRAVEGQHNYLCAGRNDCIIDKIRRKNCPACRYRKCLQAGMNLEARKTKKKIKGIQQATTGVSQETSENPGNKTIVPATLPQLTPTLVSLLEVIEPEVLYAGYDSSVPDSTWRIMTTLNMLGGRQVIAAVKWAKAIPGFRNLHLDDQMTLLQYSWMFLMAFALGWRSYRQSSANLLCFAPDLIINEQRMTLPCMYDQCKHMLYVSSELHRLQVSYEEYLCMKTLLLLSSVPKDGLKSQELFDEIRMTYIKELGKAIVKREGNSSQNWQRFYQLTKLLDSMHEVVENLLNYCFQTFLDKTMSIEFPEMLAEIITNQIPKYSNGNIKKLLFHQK

CCCCOC(=O)C(C)Oc1ccc(Oc2ccc(C(F)(F)F)cn2)cc1 (stereo not drawn)
inactive: Potency [1] | Potency [2] | Potency [3] | Potency [4] | Potency [5] | Potency [6] | outcome [7] | outcome [8] | Potency [9] | outcome [10] | Potency [11] | outcome [12] | outcome [13] | outcome [14] | outcome [15] | outcome [16] | outcome [17] | Potency [18]

CC(C)Cc1nccs1
inactive: Potency [1] | Potency [2] | Potency [3] | Potency [4] | Potency [5] | outcome [7] | outcome [8] | Potency [9] | outcome [19] | outcome [10] | Potency [11] | outcome [12] | outcome [13] | outcome [14] | outcome [15] | outcome [16] | outcome [17]

CCCCOc1ccc(N)cc1
inactive: Potency [1] | Potency [2] | Potency [3] | Potency [4] | Potency [5] | outcome [7] | outcome [8] | Potency [9] | outcome [19] | outcome [10] | Potency [11] | outcome [12] | outcome [13] | outcome [14] | outcome [15] | outcome [16] | outcome [17] | Potency [18] | Potency [20]

C=C(C)C(=O)OCCCCCCCCCCOC(=O)C(=C)C
inactive: Potency [1] | Potency [2] | Potency [3] | Potency [4] | Potency [5] | outcome [7] | outcome [8] | Potency [9] | outcome [19] | outcome [10] | Potency [11] | outcome [12] | outcome [13] | outcome [14] | outcome [15] | outcome [16] | outcome [17]

Sc1nc(S)nc(S)n1
inactive: Potency [1] | Potency [2] | Potency [3] | Potency [4] | Potency [5] | outcome [7] | outcome [8] | Potency [9] | outcome [19] | outcome [10] | Potency [11] | outcome [12] | outcome [13] | outcome [14] | outcome [15] | outcome [16] | outcome [17]

CC(C)C/C=C(\C=O)c1ccccc1
inactive: Potency [1] | Potency [2] | Potency [3] | Potency [4] | Potency [5] | outcome [7] | outcome [8] | Potency [9] | outcome [19] | outcome [10] | Potency [11] | outcome [12] | outcome [13] | outcome [14] | outcome [15] | outcome [16] | outcome [17] | Potency [18]

O=C1c2ccccc2C(=O)C1c1ccc2cc(S(=O)(=O)O)cc(S(=O)(=O)O)c2n1
inactive: Potency [1] | Potency [2] | Potency [3] | Potency [5] | outcome [7] | outcome [8] | Potency [9] | outcome [19] | outcome [10] | Potency [11] | outcome [12] | outcome [13] | outcome [14] | outcome [15] | outcome [16] | outcome [17] | Potency [18]
active: Potency [4] 52.5 µM

COc1cccc([C@H](O)C2CCN(CCc3ccc(F)cc3)CC2)c1OC
inactive: Potency [1] | Potency [2] | Potency [3] | Potency [4] | Potency [5] | outcome [7] | outcome [8] | Potency [9] | outcome [19] | outcome [10] | Potency [11] | outcome [12] | outcome [13] | outcome [14] | outcome [15] | outcome [16] | outcome [17] | Potency [18]

CCn1nc(Cc2ccccc2)cc1C1CCN(C[C@H]2C[C@H](N(C)[C@@H](C(=O)O)C(C)C)C[C@@H]2c2cccc(F)c2)CC1
inactive: Potency [1] | Potency [2] | Potency [3] | Potency [4] | Potency [5] | outcome [7] | outcome [8] | Potency [9] | outcome [19] | outcome [10] | Potency [11] | outcome [12] | outcome [13] | outcome [14] | outcome [15] | outcome [16] | outcome [17] | Potency [18] | Potency [20]

CCc1cnc(C(=O)O)c(C(=O)O)c1
inactive: Potency [1] | Potency [2] | Potency [3] | Potency [4] | Potency [5] | Potency [6] | outcome [7] | outcome [8] | Potency [9] | outcome [19] | outcome [10] | Potency [11] | outcome [12] | outcome [13] | outcome [14] | outcome [15] | outcome [16] | outcome [17]

CCCCOC(=O)CC#N
inactive: Potency [1] | Potency [2] | Potency [3] | Potency [4] | Potency [5] | outcome [7] | outcome [8] | Potency [9] | outcome [19] | outcome [10] | Potency [11] | outcome [12] | outcome [13] | outcome [14] | outcome [15] | outcome [16] | outcome [17]

C/C(=C(\CCO)SS/C(CCO)=C(\C)N(C=O)Cc1cnc(C)nc1N)N(C=O)Cc1cnc(C)nc1N
inactive: Potency [1] | Potency [2] | Potency [3] | Potency [4] | Potency [5] | outcome [7] | outcome [8] | Potency [9] | outcome [19] | outcome [10] | Potency [11] | outcome [12] | outcome [13] | outcome [14] | outcome [15] | outcome [16] | outcome [17] | Potency [18] | Potency [20]

CCN(CCCCOC(=O)c1ccc(OC)c(OC)c1)C(C)Cc1ccc(OC)cc1 (stereo not drawn)
inactive: Potency [1] | Potency [2] | Potency [3] | Potency [4] | Potency [5] | Potency [6] | fluorescence, relative to Rose Bengal [7] 0.21% [at 18.6 µM] | fluorescence, % of fluorescein control [8] 0.0889% [at 18.6 µM] | fluorescence, % of triamterene [9] 0.0022% [at 18.6 µM] | fluorescence, % of fluorescent control [19] -0.338% [at 18.6 µM] | fluorescence, % of fluorescein [10] 0.0099% [at 18.6 µM] | fluorescence, % of fluorescent control [11] 0.0098% [at 18.6 µM] | activity change [12] 0.0553% [at 18.6 µM] | fluorescence, % of fluorescent control [13] -0.0979% [at 18.6 µM] | fluorescence, % of Rose Bengal [14] 0.006% [at 18.6 µM] | fluorescence, % of fluorescent control [15] 0.0055% [at 18.6 µM] | fluorescence, % of fluorescein control [16] 0.0076% [at 18.6 µM] | fluorescence, % of fluorescent control [17] 0.0432% [at 18.6 µM] | Potency [18] | Potency [20]

COc1ccc(/C=C/S(=O)(=O)NC(=O)c2ccc(C)cc2Cl)cc1
inactive: Potency [3] | Potency [4] | Potency [5] | outcome [7] | outcome [8] | Potency [9] | outcome [19] | outcome [10] | Potency [11] | outcome [12] | outcome [13] | outcome [14] | outcome [15] | outcome [16] | outcome [17]
active: Potency [1] 30.6 µM | Potency [2] 21.7 µM | Potency [6] 61.1 µM
